Each structure is given as a SMILES string. Inconclusive results are not listed. Calls of active or inactive are those of the source. Calls follow the shape of the dose curve; as a rule, active = well fitted cell-killing curve with a large enough effect; inconclusive = small, poorly fitted or top-dose-only effect, or effect the other way; inactive = no such curve, though single readings can be large or run the other way.
Potency is read from the fitted curve at half-maximal effect.

A short description of one test: Quantitative High-Throughput drug screen in 47 multiple myeloma cell lines against the NCATS MIPE library collection: OCIMY1_PLB cell viability assay (AID 1918979). Also: nearly all actives have a fitted effect of over 35% in size. The conditions noted are these: OCI-MY1 myeloma viability, CellTiter-Glo ATP, 48 h; series mostly up to 45.8 µM; viability: at the top concentration. In short, it runs like this:
(§1)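 Myeloma cells (500/well) treated with MIPE 4.0 compounds for 48 h at 37 °C, 5% CO2. Viability read as ATP via CellTiter-Glo luminescence after 5 min at RT; DMSO-only wells = 100%, media-only = 0% viability.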
Background: In ATP-based viability assays light output follows the ATP content of the culture.
In general, viability refers to a read-out of living cells in per cent, often relative to untreated cells. As for `CCOC(=O)Nc1ccc(NCc2ccc(F)cc2)nc1N`, the “viability” value is 128% (inactive). As for `Cc1cnc(C(=O)NCCc2ccc(S(=O)(=O)NC(=O)NC3CCCCC3)cc2)cn1`, the “viability” value is 117% (inactive). The same measure, in the same setting: the result for `CC(C)(C)C(=O)Oc1ccc(S(=O)(=O)Nc2ccccc2C(=O)NCC(=O)O)cc1` reads 108% (inactive); that for `Cc1ccc(C(=O)Nc2ccc(S(=O)(=O)O)c3cc(S(=O)(=O)O)cc(S(=O)(=O)O)c23)cc1NC(=O)c1cccc(NC(=O)Nc2cccc(C(=O)Nc3cc(C(=O)Nc4ccc(S(=O)(=O)O)c5cc(S(=O)(=O)O)cc(S(=O)(=O)O)c45)ccc3C)c2)c1`, 110% (inactive).

Take `Cc1ccccc1N1C(=O)c2cc(S(N)(=O)=O)c(Cl)cc2NC1C` (stereo not given): the “viability” value is 111% (inactive). For the compound `CC12CC3CC(C)(C1)CC(N)(C3)C2`, the “viability” value was 128% (inactive). As for `O=C(c1ccc(F)cc1)C1CCN(CCn2c(=O)[nH]c3ccccc3c2=O)CC1`, the “viability” value was 110% (inactive).

`NCCCCCC(=O)O`: the “viability” value was 123% (inactive). `Clc1ccc(C(c2ccccc2Cl)C(Cl)Cl)cc1` (stereo not given): the Potency is 26.4 µM (active). With `Clc1ccccc1C(c1ccccc1)(c1ccccc1)n1ccnc1`, the “viability” value is 99.8% (inactive). On to `C[C@@H]1CC(=O)NN=C1c1ccc(NN=C(C#N)C#N)cc1`, for which the Potency is 23.5 µM (active). Same read-out and setting: next, `O=C1Cc2cc(CCN3CCN(c4nsc5ccccc45)CC3)c(Cl)cc2N1`: 20.9 µM (active). As to `Cc1cc(C(C)(C)C)c(O)c(C)c1CC1=NCCN1`, the “viability” value was 112% (inactive). Same read-out and setting: the result for `NCCS(=O)(=O)O` reads 94.6% (inactive); that for `CN(C)c1nc(N(C)C)nc(N(C)C)n1`, 123% (inactive).

The next test in a line: Quantitative High-Throughput drug screen in 47 multiple myeloma cell lines against the NCATS MIPE library collection: MM1S_ATCC cell viability assay (AID 1918980). Also: nearly all actives have a fitted effect of over 45% in size. The conditions noted are these: MM1S myeloma viability, CellTiter-Glo ATP luminescence, 48 h; series mostly up to 45.8 µM; viability (% of control): at the top concentration. The essentials:
as §1
Take `CCCCc1oc2ccccc2c1C(=O)c1cc(I)c(OCCN(CC)CC)c(I)c1`: the Potency was 2.35 µM (active). The same measure, in the same setting: next, `CCOC(=O)c1ncn2c1CN(C)C(=O)c1cc(F)ccc1-2`: 18.7 µM (active); `O=C(CCCN1CCC(O)(c2ccc(Cl)cc2)CC1)c1ccc(F)cc1`: 9.35 µM (active); `CC(C)(Oc1ccc(C2CC2(Cl)Cl)cc1)C(=O)O` (stereo not given): 9.59 µM (active). On the same count and under the same terms, next, `CN1CCN2c3ccccc3Cc3ccccc3C2C1` (stereo not given): 13.2 µM (active). For the compound `Cn1c(=O)c2c(ncn2C)n(C)c1=O`, the “viability (% of control)” value was 136% (inactive). On to `CC1(CN2CCC(n3c(=O)[nH]c4ccccc43)CC2)OCc2ccccc2-n2cccc21` (stereo not given), for which the Potency was 7.43 µM (active). Same read-out and setting: next, `CN(Cc1cnc2nc(N)nc(N)c2n1)c1ccc(C(=O)N[C@@H](CCC(=O)O)C(=O)O)cc1`: 0.0187 µM (active). As for `CCC1(C)CC(=O)NC1=O` (stereo not given), the “viability (% of control)” value is 130% (inactive). On to `CCOC(=O)Nc1ccc(NCc2ccc(F)cc2)nc1N`, for which the Potency was 23.5 µM (active). The same measure, in the same setting: the result for `Cc1cn([C@H]2C[C@H](N=[N+]=[N-])[C@@H](CO)O2)c(=O)[nH]c1=O` reads 3.32 µM (active). Still for that read-out and setting: next, `CC(C)C(=O)Nc1ccc([N+](=O)[O-])c(C(F)(F)F)c1`: 1.66 µM (active). Same read-out and setting: the result for `COC(=O)Nc1nc2ccc(C(=O)c3cccs3)cc2[nH]1` reads 0.0743 µM (active). As for `Cc1ccccc1N1C(=O)c2cc(S(N)(=O)=O)c(Cl)cc2NC1C` (stereo not given), the “viability (% of control)” value was 140% (inactive). With `CC12CC3CC(C)(C1)CC(N)(C3)C2`, the Potency is 18.7 µM (active). For the compound `OCCN(CCO)c1nc(N2CCCCC2)c2nc(N(CCO)CCO)nc(N3CCCCC3)c2n1`, the Potency is 20.9 µM (active). In the case of `NCCCCCC(=O)O`, the Potency is 16.6 µM (active). As for `C[C@@H]1CC(=O)NN=C1c1ccc(NN=C(C#N)C#N)cc1`, the Potency is 23.5 µM (active). Take `NCCS(=O)(=O)O`: the “viability (% of control)” value is 122% (inactive).

Another test is described as follows: Quantitative High-Throughput drug screen in 47 multiple myeloma cell lines against the NCATS MIPE library collection: MM1R_ATCC cell viability assay (AID 1918981). Also: nearly all actives have a fitted effect of over 35% in size. The note with it: MM1R multiple myeloma cells, CellTiter-Glo viability, 48 h; series mostly up to 45.8 µM; viability (% of control): at the top concentration. In short, it runs like this:
as §1
In the case of `CCCCc1oc2ccccc2c1C(=O)c1cc(I)c(OCCN(CC)CC)c(I)c1`, the Potency was 18.7 µM (active).

As for `CCOC(=O)c1ncn2c1CN(C)C(=O)c1cc(F)ccc1-2`, the Potency is 18.7 µM (active). As to `O=C(CCCN1CCC(O)(c2ccc(Cl)cc2)CC1)c1ccc(F)cc1`, the “viability (% of control)” value was 96.8% (inactive). Consider `CCCNCC(O)COc1ccccc1C(=O)CCc1ccccc1` (stereo not given), for which the “viability (% of control)” value was 84.2% (inactive). Take `CC(C)(Oc1ccc(C2CC2(Cl)Cl)cc1)C(=O)O` (stereo not given): the Potency is 48.1 µM (active). In the case of `COc1cc2nc(N3CCN(C(=O)C4COc5ccccc5O4)CC3)nc(N)c2cc1OC` (stereo not given), the Potency was 20.9 µM (active).

Consider `NCCc1cnc[nH]1`, for which the Potency is 1.87 µM (active). `Cn1c(=O)c2c(ncn2C)n(C)c1=O`: the “viability (% of control)” value was 91.6% (inactive).

Take `CC1(CN2CCC(n3c(=O)[nH]c4ccccc43)CC2)OCc2ccccc2-n2cccc21` (stereo not given): the Potency was 2.64 µM (active). With `CN(Cc1cnc2nc(N)nc(N)c2n1)c1ccc(C(=O)N[C@@H](CCC(=O)O)C(=O)O)cc1`, the Potency was 0.935 µM (active). Turning to `CCC1(C)CC(=O)NC1=O` (stereo not given), the “viability (% of control)” value was 124% (inactive).

With `Cc1cn([C@H]2C[C@H](N=[N+]=[N-])[C@@H](CO)O2)c(=O)[nH]c1=O`, the “viability (% of control)” value was 87.7% (inactive). Regarding `CC(C)(C)C(=O)Oc1ccc(S(=O)(=O)Nc2ccccc2C(=O)NCC(=O)O)cc1`, the “viability (% of control)” value was 132% (inactive). On the same count and under the same terms, next, `Cc1ccc(C(=O)Nc2ccc(S(=O)(=O)O)c3cc(S(=O)(=O)O)cc(S(=O)(=O)O)c23)cc1NC(=O)c1cccc(NC(=O)Nc2cccc(C(=O)Nc3cc(C(=O)Nc4ccc(S(=O)(=O)O)c5cc(S(=O)(=O)O)cc(S(=O)(=O)O)c45)ccc3C)c2)c1`: 103% (inactive). Consider `CC(C)C(=O)Nc1ccc([N+](=O)[O-])c(C(F)(F)F)c1`, for which the Potency was 3.72 µM (active).

For the compound `COC(=O)Nc1nc2ccc(C(=O)c3cccs3)cc2[nH]1`, the Potency is 0.0418 µM (active). Regarding `Cc1ccccc1N1C(=O)c2cc(S(N)(=O)=O)c(Cl)cc2NC1C` (stereo not given), the “viability (% of control)” value was 112% (inactive). For `O=C(c1ccc(F)cc1)C1CCN(CCn2c(=O)[nH]c3ccccc3c2=O)CC1`, the “viability (% of control)” value was 95.1% (inactive).

As for `NCCCCCC(=O)O`, the “viability (% of control)” value is 114% (inactive). For `Clc1ccc(C(c2ccccc2Cl)C(Cl)Cl)cc1` (stereo not given), the Potency was 14.8 µM (active). Same read-out and setting: next, `C[C@@H]1CC(=O)NN=C1c1ccc(NN=C(C#N)C#N)cc1`: 20.9 µM (active); `Fc1ccc([C@@H]2CCNC[C@H]2COc2ccc3c(c2)OCO3)cc1`: 18.7 µM (active). As to `O=C1Cc2cc(CCN3CCN(c4nsc5ccccc45)CC3)c(Cl)cc2N1`, the Potency is 20.9 µM (active). As for `Cc1cc(C(C)(C)C)c(O)c(C)c1CC1=NCCN1`, the “viability (% of control)” value is 113% (inactive). Turning to `NCCS(=O)(=O)O`, the “viability (% of control)” value is 109% (inactive). Still for that read-out and setting: the result for `CN(C)c1nc(N(C)C)nc(N(C)C)n1` reads 112% (inactive).

The values above are taken from PubChem BioAssay (NCATS).
